Among the data in the supplement of paper PMC6555819 are PBM binding z-score values, retold here.

This assay deals with VDR:RXRa (NR concentration 270 nM, RXRa partner concentration 90 nM). Description: PBM binding z-score (relative to random genomic background probes); higher = stronger binding; sequences stand for … in GC…GCGATTGACAGCGTAGAATGAAGG
On the procedure:
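Protein-binding microarray (Agilent 4x180K custom design, double-stranded 60-nt probes: 5' GC cap, 34-nt variable region, 24-nt constant primer region; full probe sequence given). Purified or IVT nuclear receptor:RXRα heterodimers (3:1 NR:RXRα, mostly 270:90 nM) or homodimers were incubated for 1 h in PBS with 2% milk and no ligand, then detected with Alexa488 antibodies. Fluorescence from o1-orientation probes (~5 replicates averaged) was converted to z-scores against 500 random hg19 background probes. Variable regions are seed direct-repeat (DR0–DR5) sites, all their single-nucleotide variants and half-site ablations.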
In turn, AGAATGAGGTTATACGTAGATCATGGAAGAAAGT came in with a PBM binding z-score of 1.72.

With TAGCCTAGGTCATGGGCCAGTATACCACGCGAAC, the PBM binding z-score came to 1.97.

In turn, ATCTCTAGGTAACCAAGTTCAGTGATTGCCGAAC gave a PBM binding z-score of 4.17.

As to CGAACGAGGGTATGAGTTGATAGCAAATGCCGAT, the PBM binding z-score is -0.175.

In turn, TCTATTCGTTGAAGGGCAACCGACGAGTCCGTTT showed a PBM binding z-score of 1.08.

With ACTAGTTGGTCAGCTGAGGTCACACATAATTCGG, the PBM binding z-score was found to be 4.49.

Consider GCTAGCAGGCCATTTAGGTCACTCAATGACGGGC, for which the PBM binding z-score was 0.996.

ATCTCTGGGTAAAGATAGTTCAGTGAATGCAAAT: the PBM binding z-score was found to be 0.896.

For the sequence CCTACTGGGCCACAGGTCATTGATTCCAATGCTC, the PBM binding z-score came to 1.99.

CCGACTGGGGCAGAAAGGTTACCCTACCATCCGG gave a PBM binding z-score of 0.717.

In turn, TCGAGTAGGTTACCAATGGGGCATTCATCTTTCT yielded a PBM binding z-score of 0.117.

In turn, ACTATTAGTTGAGACGAGCGCAACCGATAGGTTG came in with a PBM binding z-score of -0.385.

ATCTCTACGTAACAAGTTCAGTGAAAGAGAGGAC had a PBM binding z-score of 1.38.

TAGCCTATGTCATTGGGCCAGTATAGTACGCATC returned a PBM binding z-score of -0.316.

With TCTAGTTGGTTAAAGGTCACACACTCGAAATGCG, the PBM binding z-score is 4.86.

TCATCTAGGTAAAAGGTGAAAGTCGGTGTGGTAA: the PBM binding z-score stood at 1.5.

For GCATATAGGTAATACAAGGCGAAAGTCCGATTGT, the PBM binding z-score is -0.126.

Sequence ACTAGTTGGTCAGCTAAGGTCACACACAATTCGG registered a PBM binding z-score of 3.99.

Sequence TTACCAAGGTGAGCTGAGGACGTTGATCCAACTC came in with a PBM binding z-score of 0.98.

CCTACTGGGGCAGAAAGGTTACCATACCATCCGG: the PBM binding z-score was 0.923.

Consider CCTGCTAGGTCAATTGTCAGCTAAAGCAGCTCGC, for which the PBM binding z-score was 0.479.

Sequence TCGAGTAGGTTAGGGGCATTCACAATGGCGTCGA showed a PBM binding z-score of 0.522.

On to AGAATGAGGTTAAGATCAGGGGAACAGAATACAT, for which the PBM binding z-score worked out at 1.33.

With GCTACTAGGTCAACTGATGGTCAGCTAAAGCTCG, the PBM binding z-score is 1.79.

Regarding ACAGACAGGTGAGTGAAGGTAAGTCAGCTGGACG, the PBM binding z-score was -0.37.

As for TAGCCTAGTTCAGATCGGGCCAGTATACGCTATA, the PBM binding z-score is -0.0916.

The sequence CCTAGCAGGCCAGCGTCACTCAAGCATTTCGCTT returned a PBM binding z-score of -0.645.

Take TCTAGGTGGTCAAAGGTCACACACTCGAAATGCG: the PBM binding z-score came out at 5.38.

Turning to GCAGACAGGTGAAACGCAGGTAACTGAGGGTGGC, the PBM binding z-score is -0.361.

Consider TCTACTTGGTCAAAGGTCACACACTCGAAATGCG, for which the PBM binding z-score is 5.28.

Regarding GTACCAAGGTGAATAGGTCGTTTATGAGTAGGCG, the PBM binding z-score is 1.07.

In the case of GCTGCTAGGTCAACTAATGGTCAGCTAAAGCTCG, the PBM binding z-score came to 1.35.

Turning to CCTAGTTTGTCAGGAGGTCACACACCGGATATGA, the PBM binding z-score worked out at 4.19.

TCAAATAGGTAAACAGGTGAAAGTCCGTAAGTTA returned a PBM binding z-score of 1.18.

Sequence GCTATTAGTTGAAAGTGCAACCGAATGATTCTCG had a PBM binding z-score of 0.133.

The sequence ACTAGCAGGGCAAGTTTGGGTCACTCAAACAAAG came in with a PBM binding z-score of 1.32.

Sequence TCTATTAGGTGATTAGGGCAACCGAAACAGCGGA yielded a PBM binding z-score of 0.268.

Sequence TCTGGTAGGTCAACGATGGTCAGCTAATCTGCTA displayed a PBM binding z-score of 2.2.

On to TAGCCTAGGTCATGCGCGCCAGTATAGTGTCGGC, for which the PBM binding z-score is 2.05.

CCTACTGGGCCAGAAAGGTCATTGATGCCGATAA displayed a PBM binding z-score of 4.91.
